Source: PubChem BioAssay (NCI)
This is part of a sample that, as a whole, favours compounds with a hit. Of some 83,000 tested, about 20% had one in any assay.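 Assay: single dose, 48 h. Readout: percent growth (0 = no net growth; negative = cell death). Active: <10.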 A number with no mark means an inactive call. The source made the active and inactive calls.

Tests used:
Assay in all cases: NCI-60 one-dose screen, 48 h (100 = growth as untreated, 0 = no growth, -100 = all killed)
Details in all cases: 10 µM unless noted
HCT-15 colon = test system: HCT-15 colon
HT29 colon = test system: HT29 colon
SNB-75 CNS = test system: SNB-75 CNS
SNB-19 CNS = test system: SNB-19 CNS
U251 CNS = test system: U251 CNS
PC-3 prostate = test system: PC-3 prostate
SK-MEL-5 melanoma = test system: SK-MEL-5 melanoma
UACC-62 melanoma = test system: UACC-62 melanoma
LOX IMVI melanoma = test system: LOX IMVI melanoma
SK-MEL-28 melanoma = test system: SK-MEL-28 melanoma
SK-MEL-2 melanoma = test system: SK-MEL-2 melanoma
EKVX NSCLC = test system: EKVX NSCLC
SN12C renal = test system: SN12C renal
UO-31 renal = test system: UO-31 renal
TK-10 renal = test system: TK-10 renal
ACHN renal = test system: ACHN renal
CAKI-1 renal = test system: CAKI-1 renal
A498 renal = test system: A498 renal
CCRF-CEM leukemia = test system: CCRF-CEM leukemia
MOLT-4 leukemia = test system: MOLT-4 leukemia

Structure (SMILES) | growth (HCT-15 colon) | growth (HT29 colon) | growth (SNB-75 CNS) | growth (SNB-19 CNS) | growth (U251 CNS) | growth (PC-3 prostate) | growth (SK-MEL-5 melanoma) | growth (UACC-62 melanoma) | growth (LOX IMVI melanoma) | growth (SK-MEL-28 melanoma) | growth (SK-MEL-2 melanoma) | growth (EKVX NSCLC) | growth (SN12C renal) | growth (UO-31 renal) | growth (TK-10 renal) | growth (ACHN renal) | growth (CAKI-1 renal) | growth (A498 renal) | growth (CCRF-CEM leukemia) | growth (MOLT-4 leukemia)
O=C1/C(=C/c2cccc(Br)c2)COc2ccc(O)cc21 | 21.4% | 15% | 64.4% | 45.1% | 18.3% | 51.2% | 88.3% | 42.6% | -37.1% (active) | 98.8% | 79.2% | 78.4% | 4.81% (active) | 54.1% | 93.1% | 54.6% | 63.5% | 99.5% | 0.865% (active) | 6.15% (active)
O=C(/C=C/c1cn(-c2ccccc2)nc1-c1ccccc1)CCC(=O)NO | 110% | 104% | 95.6% | 112% | 106% | 108% | 105% | 103% | 99.4% | 130% | 99% | 111% | 102% | 87.7% | 104% | 106% | 94.5% | 105% | 93.2% | 79.9%
COc1cc2ncnc(Nc3ccc(S(=O)(=O)Nc4nccs4)cc3)c2cc1OCCCN1CCCC1 | 101% | 107% | 93.8% | 103% | 101% | 100% | 105% | 97.2% | 98.9% | 109% | 114% | 107% | 99.9% | 84.9% | 123% | 108% | 100% | 104% | 100% | 104%
O=CN1N=C(c2cccc(Nc3ccnc4cc(Cl)ccc34)c2)CC1c1ccc(Cl)cc1 (stereo not given) | 29.5% | -24.8% (active) | -17.4% (active) | 49% | 18.9% | 23.1% | 12.7% | 32.4% | 24.2% | 52.7% | 9.56% (active) | 49.1% | 34.1% | 22.7% | 45% | 45.5% | 18.8% | 11.4% | 12.2% | 13.7%
C#CCOc1ccc2nc(CCl)c(Cl)c(Nc3cccc(C(F)(F)F)c3)c2c1 | 36.3% | 75.6% | 70.5% | 98.5% | 77.3% | 85.1% | 58.2% | 71.2% | -1.15% (active) | 108% | 84.4% | 91.1% | 68.6% | 51.8% | 89.8% | 52.1% | 77% | 104% | 20.9% | 29.5%
Cn1cc(-c2nonc2-c2c[nH]c3ccccc23)c2cc(Br)ccc21 | 18.5% | 8.18% (active) | 46.3% | 49.7% | 29.8% | 41.7% | 48% | 34.2% | 19% | 60.8% | 41% | 33.6% | 55% | 36.8% | 53.3% | 40.3% | 26.3% | 40.3% | 31% | 17.8%
COc1ccc(CN2C(=O)OC(C)(COC(C)=O)C2=O)cc1 (stereo not given) | 102% | 107% | 100% | 102% | 104% | 101% | 101% | 95.6% | 100% | 101% | 111% | 107% | 99.8% | 95% | 104% | 102% | 94.8% | 103% | 99.5% | 95.6%
O=C(CCCCCCCC(=O)N1CCCCC1)N1CCCCC1 | 96.8% | 106% | 78.8% | 105% | 102% | 95.3% | 97.1% | 91% | 88.1% | 102% | 103% | 100% | 99.4% | 71.4% | 97.3% | 97.8% | 89.4% | 94.2% | 116% | 126%
C=C(C)[C@@H]1CC[C@]2(C)[C@H](C=CC3=C4C[C@@](C)(CO)CC[C@]4(C)CC[C@]32C)[C@@]1(C)CCCN | -82% (active) | -38.7% (active) | -6.45% (active) | 34.3% | -64.5% (active) | -34% (active) | 17.5% | 77.6% | -100% (active) | -79.8% (active) | -52.5% (active) | 42.5% | -13.4% (active) | 47.2% | -68.4% (active) | -94.9% (active) | -81.6% (active) | 68.3% | 0.791% (active) | -10.5% (active)
CCN(CCNc1ccc(C)c2sc3cc(Cl)ccc3c(=O)c12)CC(C)(C)O | 17.5% | 21.7% | 68.5% | 71% | 46.3% | 81.2% | 63.4% | -60.1% (active) | 41.8% | -33% (active) | 56.6% | 82% | 71.5% | 50.5% | 75.7% | 69.3% | 55.8% | 75.5% | 79.5% | 70.5%
COc1ccc(/C=C2\CN(C(=O)C(Cl)Cl)C/C(=C\c3ccc(OC)c(OC)c3)C2=O)cc1OC | -38.9% (active) | 10.8% | 10.9% | 6.34% (active) | -17.4% (active) | -7.16% (active) | -58.8% (active) | -59.6% (active) | -67.8% (active) | -8.59% (active) | 14.9% | 8.31% (active) | -60.6% (active) | -99% (active) | 22% | -82.7% (active) | -17.2% (active) | -48.2% (active) | 12% | 5.43% (active)
CCCCCc1ccc(S(=O)(=O)Nc2cc(-c3csc(NC(C)=O)n3)ccc2N2CCN(C)CC2)cc1 | 4% (active) | 5.9% (active) | 37.3% | 74.6% | 12.2% | 41.2% | 30.2% | -56.2% (active) | -95.4% (active) | -80.2% (active) | 81.3% | 78.2% | 61.4% | 49.4% | 99.3% | 54.6% | 64.1% | 66.2% | 29.8% | 12.4%
CN(C)c1ccc(C(=S)c2ccc(N(C)C)cc2)cc1 | 43% | 30.9% | 78.1% | 72.6% | 62.4% | 71.2% | 30.5% | 52.2% | 69% | 84.4% | 58.5% | 98.2% | 75.6% | 59% | 82.7% | 93.4% | 87.1% | 62.6% | 77.3% | 75.5%
O=S(=O)(N=C1C(Cl)=C(Cl)C(=NS(=O)(=O)c2ccccc2)C(Cl)=C1Cl)c1ccccc1 | 7.28% (active) | 14% | 132% | 95.9% | 59.8% | 121% | 87% | 67.1% | 54.6% | 89.5% | 14% | 107% | 87.6% | 89.5% | 95.3% | -22.5% (active) | 5% (active) | 96.8% | 73.6% | 55%
C/C=C1/CN(CCCCC)CC[C@H]1C(=O)c1cc2ccccc2[nH]1 | 87% | 75.7% | 76.4% | 96.7% | 98.1% | 85.8% | 87.9% | 95% | 90.1% | 111% | 118% | 94.1% | 86.1% | 50.7% | 120% | 96.1% | 87.6% | 88.9% | 96.8% | 86.1%
